Data taken from PubChem BioAssay (Tox21).
Results filed as inconclusive are left out. Some structures have more than one record in an assay (separate samples or runs), and their calls can disagree. Activity calls are given as the source filed them. Unless noted, the call rests on the fitted dose curve.

Assays:
[1] = Nuclear factor erythroid 2-related factor 2/antioxidant responsive element (Nrf2/ARE) small molecule agonists: qHTS cell viability counter screen in human keratinocytes (AID 1919968; active means well fitted curve in the direction sought with a large enough effect in the repeat runs; an effect the other way counts as inactive or inconclusive; further: nearly all actives have a fitted effect of over 55% in size; further: potency means the concentration at half of the fitted maximal effect)
Outline: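 Fluorescence read-out from CellTiter-Fluor after 1 h at 37 C. Wells held HaCaT-derived ARE-luciferase reporter cells (1,500/well) treated 23 h with DMSO-dissolved compounds. Run in the same wells as the luciferase agonist read.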

[2] = Nuclear factor erythroid 2-related factor 2/antioxidant responsive element (Nrf2/ARE) small molecule agonists: luciferase reporter gene qHTS assay in human keratinocytes (AID 1919969); further: nearly all actives have a fitted effect of over 35% in size; further: potency means the concentration at half of the fitted maximal effect
[3] = target: Gonadotropin-releasing hormone receptor (Homo sapiens) (UniProt P30968); experiment: Human gonadotropin-releasing hormone receptor (GnRHR) small molecule agonists, calcium flux assay in GnRHR-HEK293 cells (AID 1920063); further: nearly all actives have a fitted effect of over 35% in size
Sequence of Gonadotropin-releasing hormone receptor (Homo sapiens) (P30968 whole entry, looked up): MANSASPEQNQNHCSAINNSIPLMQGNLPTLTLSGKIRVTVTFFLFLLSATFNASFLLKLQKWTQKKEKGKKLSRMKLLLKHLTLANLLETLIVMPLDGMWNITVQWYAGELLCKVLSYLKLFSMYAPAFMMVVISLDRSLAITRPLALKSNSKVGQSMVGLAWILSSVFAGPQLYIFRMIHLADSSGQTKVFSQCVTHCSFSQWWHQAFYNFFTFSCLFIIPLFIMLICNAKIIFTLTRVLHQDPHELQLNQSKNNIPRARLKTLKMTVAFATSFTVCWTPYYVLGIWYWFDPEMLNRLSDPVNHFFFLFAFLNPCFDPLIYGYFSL
Outline: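 Calcium-dye fluorescence, Ex/Em=480/540, recorded every 1 sec over 3 min after compound addition to GnRHR-HEK293 cells. Cells had been seeded 18 hours earlier and dye-loaded for 1 hour at 37 C. Fifteen concentrations, triplicates.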

[4] = target: KiSS-1 receptor (Homo sapiens) (UniProt Q969F8); experiment: Human kisspeptin (KISS1R) small molecule agonists, calcium flux assay in KISS1R-HEK293 cells (AID 1920064; active means well fitted curve in the direction sought with a large enough effect in the repeat runs; an effect the other way counts as inactive or inconclusive)
Sequence of KiSS-1 receptor (Homo sapiens) (Q969F8 whole entry, looked up): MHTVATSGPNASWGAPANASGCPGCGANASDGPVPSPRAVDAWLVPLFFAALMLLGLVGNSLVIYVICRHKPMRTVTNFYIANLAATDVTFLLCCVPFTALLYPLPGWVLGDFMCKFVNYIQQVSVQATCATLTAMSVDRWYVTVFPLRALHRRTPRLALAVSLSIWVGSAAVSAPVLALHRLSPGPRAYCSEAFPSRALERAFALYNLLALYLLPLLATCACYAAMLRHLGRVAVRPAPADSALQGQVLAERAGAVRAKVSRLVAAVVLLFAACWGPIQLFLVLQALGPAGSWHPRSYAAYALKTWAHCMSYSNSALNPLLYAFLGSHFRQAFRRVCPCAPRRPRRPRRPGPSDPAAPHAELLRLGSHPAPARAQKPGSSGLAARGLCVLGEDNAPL
Outline: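 Calcium flux read-out: kinetic fluorescence at Ex/Em=480/540, 1 s intervals over 3 min, after pin-tool compound addition to dye-loaded KISS1R-HEK293 cells. Fifteen concentrations, triplicates.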

[5] = G protein-coupled receptor (GPCR) small molecule agonists, calcium flux assay: HEK293 wild type cell line counter screen (AID 1920065)
Outline: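 Agonist mode; 18 h seeding at 37 C, 1 h dye load at 37 C; compounds pinned from DMSO, ATP as positive control; kinetic fluorescence 480/540 nm, 3 min, 1 s reads; 15 concentrations, triplicate.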

[6] = p53 small molecule agonists, cell-based qHTS assay with human liver microsomes (AID 1963577);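 further: p53 response element beta-lactamase reporter cells with liver microsomes plus NADPH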
Outline: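 16 h, 37 C exposure of p53RE-bla cells to compounds with human liver microsomes and NADPH (0.5 mg/mL final each); detection via LiveBLAzer mixture, 2 h dark at room temperature.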

[7] = p53 small molecule agonists, cell-based qHTS assay with rat liver microsomes (AID 1963578)
Outline: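 With rat liver microsomes and NADPH present (0.5 mg/mL final each), p53RE-bla cells are treated with compound for 16 h at 37 C. LiveBLAzer detection mixture is then applied for 2 h at room temperature in the dark.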

[8] = p53 small molecule agonists, cell-based qHTS assay with human liver microsomes: qHTS cell viability counter screen (AID 1963579); further: nearly all actives have a fitted effect of over 45% in size
Outline: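 In this multiplexed counter screen, the reporter plates were subsequently treated with CellTiter-Glo so that cell viability, reflected by luminescence, could be recorded for p53RE-bla cells dosed 16 h with compounds under microsomal activation (HLM and NADPH).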

[9] = p53 small molecule agonists, cell-based qHTS assay with rat liver microsomes: qHTS cell viability counter screen (AID 1963580); further: nearly all actives have a fitted effect of over 45% in size; further: potency means the concentration at half of the fitted maximal effect
Outline: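 Cytotoxicity counter screen: intracellular ATP read by CellTiter-Glo luminescence in the p53 reporter wells. HCT-116 p53RE-bla cells were treated for 16 h at 37 C alongside rat liver microsomes and NADPH, each 0.5 mg/mL final.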

[10] = p53 small molecule agonists, cell-based qHTS assay: qHTS cell viability counter screen (AID 1963581); further: nearly all actives have a fitted effect of over 45% in size
Outline: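 Cytotoxicity read-out: ATP-based luminescence (CellTiter-Glo, 30 min RT) measured in the same wells as the p53 reporter assay, HCT-116 p53RE-bla cells, 16 h compound exposure at 37 C.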

[11] = p53 small molecule agonists, cell-based qHTS assay (AID 1963582; active means well fitted activation curve with a large enough effect in the signal ratio in the repeat runs, not every such curve was filed as active; the % refers to the signal ratio)
Outline: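 Fluorescence intensity read-out of a beta-lactamase reporter under a p53 response element. Cells were exposed to DMSO-dissolved compounds for 16 h at 37 C, then developed with FRET substrate for 2 h at RT.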

[12] = target: 5-hydroxytryptamine receptor 2A (Homo sapiens) (UniProt P28223); experiment: 5-hydroxytryptamine receptor 2A (HTR2A) small molecule antagonists, cell-based qHTS assay (AID 1963586); further: nearly all actives have a fitted effect of over 45% in size
Sequence of 5-hydroxytryptamine receptor 2A (Homo sapiens) (P28223 whole entry, looked up): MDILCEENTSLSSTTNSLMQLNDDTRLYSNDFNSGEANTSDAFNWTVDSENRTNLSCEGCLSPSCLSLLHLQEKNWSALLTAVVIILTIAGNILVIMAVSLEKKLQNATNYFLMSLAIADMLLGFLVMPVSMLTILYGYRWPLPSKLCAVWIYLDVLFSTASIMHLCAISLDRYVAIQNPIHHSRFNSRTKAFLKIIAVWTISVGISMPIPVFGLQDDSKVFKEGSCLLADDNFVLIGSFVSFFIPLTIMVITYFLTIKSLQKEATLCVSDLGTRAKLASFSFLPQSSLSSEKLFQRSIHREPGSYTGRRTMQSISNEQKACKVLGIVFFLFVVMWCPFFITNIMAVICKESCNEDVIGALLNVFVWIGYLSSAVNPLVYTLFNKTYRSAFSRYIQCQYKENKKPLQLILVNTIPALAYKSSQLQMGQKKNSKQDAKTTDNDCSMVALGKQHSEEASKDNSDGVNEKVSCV
Outline: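 CHO cells stably expressing human HTR2A were plated for 18 h at 37 C, then loaded with calcium dye for 1 h. Compounds were preincubated 5 min at room temperature before DOI (4 nM solution) was added. Kinetic fluorescence was read for 3 min.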

[13] = target: 5-hydroxytryptamine receptor 2A (Homo sapiens) (UniProt P28223); experiment: 5-hydroxytryptamine receptor 2A (HTR2A) small molecule agonists, cell-based qHTS assay (AID 1963587); further: nearly all actives have a fitted effect of over 30% in size
Outline: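 Kinetic calcium-flux fluorescence (2 min, 1 sec intervals) after compound addition in agonist mode. HTR2A-CHO cells were cultured 18 h, then dye-loaded 1 h at 37 C.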

[14] = target: Muscarinic acetylcholine receptor M1 (Homo sapiens) (UniProt P11229); experiment: Cholinergic receptor muscarinic 1 (CHRM1) small molecule antagonists, cell-based qHTS assay (AID 1963588); further: nearly all actives have a fitted effect of over 40% in size
Sequence of Muscarinic acetylcholine receptor M1 (Homo sapiens) (P11229 whole entry, looked up): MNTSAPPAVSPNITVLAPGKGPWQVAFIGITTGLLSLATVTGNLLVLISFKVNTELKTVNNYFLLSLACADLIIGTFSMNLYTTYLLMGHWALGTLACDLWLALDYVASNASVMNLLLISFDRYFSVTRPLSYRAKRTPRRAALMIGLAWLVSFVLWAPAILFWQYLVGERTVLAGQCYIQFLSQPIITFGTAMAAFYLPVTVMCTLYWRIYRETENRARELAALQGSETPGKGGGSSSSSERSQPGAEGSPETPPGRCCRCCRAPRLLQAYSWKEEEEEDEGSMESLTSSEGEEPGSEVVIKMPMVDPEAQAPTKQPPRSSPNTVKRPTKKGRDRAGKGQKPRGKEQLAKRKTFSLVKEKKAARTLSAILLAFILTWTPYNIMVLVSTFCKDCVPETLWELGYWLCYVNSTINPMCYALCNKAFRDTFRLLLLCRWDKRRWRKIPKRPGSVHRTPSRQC
Outline: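 Compounds were tested at 15 concentrations in three independent runs. Dye-loaded CHRM1-CHO cells were exposed 5 min at room temperature before stimulation by acetylcholine added at 50nM. Intracellular calcium was read kinetically on FDSS for 3 min.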

[15] = cAMP Responsive Elements (CRE) small molecule agonists, cell-based qHTS assay (AID 1963590)
Outline: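 Beta-lactamase reporter readout: LiveBLAzer B/G FRET substrate, 2 h at room temperature, added after 3 h compound treatment of CRE-bla HEK 293T cells at 37 C/5% CO2.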

[16] = cAMP Responsive Elements (CRE) small molecule antagonists, cell-based qHTS assay (AID 1963591; active means well fitted inhibition curve with a large enough effect in the signal ratio in the repeat runs, not every such curve was filed as active; the % refers to the signal ratio)
Outline: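 HEK293T CRE-bla; 18 h preincubation; compound pin-transfer; NKH477 0.25 uM final, 3 h, 37 C; LiveBLAzer FRET substrate 2 h RT.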

[17] = target: Beta-2 adrenergic receptor (Homo sapiens) (UniProt P07550); experiment: Adrenergic beta2 receptor (ADRB2) small molecule agonists, cell-based qHTS assay (AID 1963593);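 further: CHO cells stably overexpressing human ADRB2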
Sequence of Beta-2 adrenergic receptor (Homo sapiens) (P07550 whole entry, looked up): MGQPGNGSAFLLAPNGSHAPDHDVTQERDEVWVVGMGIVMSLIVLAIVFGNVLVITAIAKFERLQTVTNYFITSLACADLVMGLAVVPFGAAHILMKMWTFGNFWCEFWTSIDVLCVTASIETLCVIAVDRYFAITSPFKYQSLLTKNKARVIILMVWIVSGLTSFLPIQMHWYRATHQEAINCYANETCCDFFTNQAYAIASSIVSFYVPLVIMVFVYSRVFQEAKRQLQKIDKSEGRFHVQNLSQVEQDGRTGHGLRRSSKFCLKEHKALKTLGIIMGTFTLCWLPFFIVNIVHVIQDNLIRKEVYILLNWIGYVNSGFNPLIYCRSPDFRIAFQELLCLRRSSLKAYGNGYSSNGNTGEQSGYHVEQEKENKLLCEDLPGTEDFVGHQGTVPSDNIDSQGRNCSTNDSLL
Outline: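 CHO cells stably over-expressing ADRB2 were plated overnight at 37C, then dosed with compounds plus a stimulation mix containing 100uM IBMX and 25uM Ro-20-1724 for 0.5hr at room temperature. cAMP was measured by HTRF competition, 1hr.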

[18] = target: D(2) dopamine receptor (Homo sapiens) (UniProt P14416); experiment: Dopamine D2 receptor (DRD2) small molecule agonists, cell-based qHTS assay (AID 1963594); further: nearly all actives have a fitted effect of over 35% in size
Sequence of D(2) dopamine receptor (Homo sapiens) (P14416 whole entry, looked up): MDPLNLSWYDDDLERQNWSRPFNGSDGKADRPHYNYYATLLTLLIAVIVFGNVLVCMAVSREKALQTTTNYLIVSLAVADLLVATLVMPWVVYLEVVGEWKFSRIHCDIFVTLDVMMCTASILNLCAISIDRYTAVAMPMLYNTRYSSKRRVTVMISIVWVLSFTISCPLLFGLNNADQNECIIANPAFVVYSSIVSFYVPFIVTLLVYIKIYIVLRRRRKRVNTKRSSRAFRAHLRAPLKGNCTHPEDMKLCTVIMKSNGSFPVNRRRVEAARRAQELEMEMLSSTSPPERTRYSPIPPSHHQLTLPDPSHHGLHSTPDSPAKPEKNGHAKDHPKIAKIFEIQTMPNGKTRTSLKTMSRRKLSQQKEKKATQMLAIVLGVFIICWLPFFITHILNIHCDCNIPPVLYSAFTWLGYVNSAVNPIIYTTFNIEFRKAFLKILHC
Outline: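 cAMP accumulation in DRD2-HEK293 cells measured by HTRF after 1 h detection; compounds added 10 min before NKH477 (200nM […]) forskolin-analogue stimulation, 30 min at room temperature, with Ro20-1724 present at 0.1 mM final.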

[19] = target: D(2) dopamine receptor (Homo sapiens) (UniProt P14416); experiment: Dopamine D2 receptor (DRD2) small molecule antagonists, cell-based qHTS assay (AID 1963595; active means well fitted inhibition curve with a large enough effect in the signal ratio in the repeat runs, with a control signal flat; the % refers to the signal ratio)
Outline: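 HEK293 cells stably expressing DRD2 were preincubated with 0.1 mM Ro20-1724, then with compound for 10 min at room temperature. Cells were stimulated with 200 nM NKH477 plus 12 nM quinpirole for 30 min, and cAMP was read by HTRF.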

[20] = target: Beta-2 adrenergic receptor (Homo sapiens) (UniProt P07550); experiment: Adrenergic beta2 receptor (ADRB2) small molecule antagonists, cell-based qHTS assay (AID 1963592); further: series mostly up to about 92 µM; nearly all actives have a fitted effect of over 50% in size
Outline: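 Assay format: CHO-ADRB2 cells, 18-20hr seeding at 37C/5% CO2, then compound plus 1nM isoproterenol agonist mix for 0.5hr RT. Homogeneous time-resolved fluorescence cAMP detection after 1hr, expressed as 665/615 nm ratio.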

Measured: Potency

Cc1ccc(S(=O)(=O)NC2CCCCC2)cc1
not listed: [20]
inactive: all other assays above

CCCCC1CCC(=O)O1 (stereo unspecified)
not listed: [17]
inactive: all other assays above

Cc1c(I)c(=O)n(-c2ccccc2)n1C
not listed: [18]
inactive: all other assays above

CCCCN=C(N)N=C(N)N
not listed: [17]
inactive: all other assays above

CC(C)Nc1ccccc1
not listed: [17]
inactive: all other assays above

OC[C@H]1O[C@H](O[C@H]2O[C@H](CO)[C@@H](O)[C@H](O)[C@H]2O)[C@H](O)[C@@H](O)[C@@H]1O
not listed: [15] | [16] | [18]
inactive: all other assays above

N#CC1(c2ccc(F)cc2)CCC(=O)CC1
not listed: [18]
inactive: all other assays above

CC(=O)CC/C=C(\C)CC/C=C(\C)CC/C=C(\C)CCC=C(C)C
active: [2] 26.6 µM
not listed: [15] | [17]
inactive: all other assays above

COC(=O)c1ccc(C(=O)OC)cc1
2.47 µM (active) and inactive: [1]
18.5 µM (active) and inactive: [9]
not listed: [15] | [17]
inactive: all other assays above

COC(=O)CCC(=O)O
inactive: all assays above

COS(=O)(=O)O
not listed: [17]
inactive: all other assays above

COc1cc(Cl)ccc1Cl
not listed: [15] | [16] | [17]
inactive: all other assays above

CC12CCC(C(=O)C1=O)C2(C)C (stereo unspecified)
inactive: all assays above

COC(=O)c1cc(S(N)(=O)=O)ccc1OC
not listed: [17] | [19]
inactive: all other assays above

FC(F)(F)C(Cl)(Cl)Cl
inactive: all assays above
